About 83,000 compounds went through this panel and 20% of them were active in at least one assay; those are over-represented in the sample as a whole.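 In brief: 96-well plates, 48 h treatment, single concentration, percent growth endpoint.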 Unmarked numbers belong to inactive results. Active and inactive are the calls of the source.
Each molecule was assayed on HOP-92 NSCLC (assay: NCI-60 one-dose screen, 48 h (100 = growth as untreated, 0 = no growth, -100 = all killed)). Conditions: 10 µM unless noted.
Protocol: Growth inhibition of the HOP-92 human Non-Small Cell Lung tumor cell line is measured as a screen for anti-cancer activity. Cells are grown in 96 well plates and exposed to the test compound for 48 hours. Compounds are tested at a single concentration, which is 10^-5 M for most compounds. The reported endpoint is percent growth (GI% or GIPRCNT), where numbers from 0 - 100% represent growth inhibition, and numbers from -100% - 0 represent cell death. For example, a value of 40 represents 60% growth inhibition. A value of 0 means no net growth occurred over the course of the experiment. A value of -40 indicates 40% of cells at the beginning of the experiment died by the end of the experiment. A value of -100 means all cells are dead at the end of the experiment.
NCI-60 Human Tumor Cell Lines Screen was performed using the standard one-dose NCI protocol, which is described in more detail at https://dtp.cancer.gov/discovery_development/nci-60/default.htm.
Compounds with GIPRCNT values below 10 were considered active. Activity score was based on GIPRCNT using the following formula: […]
Score is 0 for GIPRCNT values of 100 or above, 50 for GIPRCNT values of 0, and 100 for GIPRCNT values of -100.

| Structure (SMILES) | growth |
| --- | --- |
| COc1ccc(-c2csc(N(C(=O)N3CCN(c4cc5c(cc4F)c(=O)c(C(=O)O)cn5C4CC4)CC3)c3ccccc3)n2)cc1 | -18.1% (active) |
| Cn1c(=O)c2c(nc(NC3=NS(=O)(=O)c4ccccc43)n2CC(=O)N2CCc3ccccc32)n(C)c1=O | 109% |
| O=C1c2cccc(NCCN=Cc3cc(O)ccc3O)c2C(=O)c2c(NCCN=Cc3cc(O)ccc3O)cccc21 | -25.5% (active) |
| Oc1ccc(CN2CCC(N3CCCCC3)CC2)c2cccnc12 | -11.8% (active) |
| CC(C)c1ccc(NC(=O)Nc2ccc(NC(=O)CCCC(=O)NOCc3ccccc3)cc2)cc1 | 104% |
| CCN1C(=O)N(CC)C2C1NN=c1s/c(=C\c3ccc(Cl)cc3Cl)c(=O)n12 (stereo not given) | 50.8% |
| CS(=O)(=O)Nc1cc(-c2ccc3ncnc(Nc4c(Cl)ccc5c4OCO5)c3c2)cnc1Cl | -10.5% (active) |
| Cc1ccc2c(n1)C(=O)c1[nH]c3ccccc3c1C2=O | 78% |
| Cc1ccc(/C=N/Nc2nc(Nc3ccccc3)nc(-n3nc(C)cc3C)n2)cc1 | 60.7% |
| C=CCn1c(SCC(=O)NCc2cc(C)c(O)c(C)c2)nc2ccc(Cl)cc2c1=O | 82.2% |
| O=C(/C=C/c1cn(-c2ccccc2)nc1-c1ccc([N+](=O)[O-])cc1)c1ccc(Cl)cc1 | 58.5% |
| COc1ccc(C(=O)Nc2ncc(Cc3ccc(F)cc3)s2)cc1 | 51.5% |
| CC(=O)c1cc(O)c2ccccc2c1O | 92.6% |
| OCCCC1CCN(C(Cc2ccccc2)c2ccccc2)CC1 (stereo not given) | 80.6% |
| O=S(=O)(Nc1ccc(Cl)cc1)c1ccc(-c2cnc(C3CC3)o2)cc1 | 41% |
| CCCCCCCCn1ccc2cc(NC(=O)Cn3cc(CN4CCCCC4)nn3)ccc21 | 38.1% |
| CCCNC(=O)Oc1ccc(/C(=C(/C)Cc2ccc(OC)cc2)c2ccc(OCCCN(C)C)cc2)cc1 | 51.7% |
| Cc1ccccc1Cn1cnc2ccc(-c3cc(NC(=O)c4ccc(NC5CCN(C)CC5)cc4)n[nH]3)cc21 | 92.4% |
| O=C(Cn1cc(CN2C(=O)c3ccccc3S2(=O)=O)nn1)Nc1nc2ccccc2s1 | 100% |
| Clc1ccc2c(c1)N(c1ncnc3ccc(-c4cnc5[nH]ncc5c4)cc13)CC2 | -1.84% (active) |

| Structure (SMILES) | growth |
| --- | --- |
| CC1=C(CCC(C)N(C)Cc2ccc(OCCCN3CCCC3)cc2)C(C)(C)CCC1 (stereo not given) | 27.3% |
| Cn1c(=O)c2[nH]c(N/N=C/c3ccccc3Br)nc2n(C)c1=O | 104% |
| CC(C)(C)n1cc(-c2ccnc(NCCCNS(=O)(=O)c3ccc(F)cc3)c2)c(-c2cccc(F)c2)n1 | 67.5% |
| S=C(Nc1ccc(-c2nc(N3CCOCC3)c3cccn3n2)cc1)Nc1cccnc1 | -3.48% (active) |
| Nc1nc2c([nH]1)c1[nH]c3ccccc3c1c1[nH]c3ccccc3c21 | -2.6% (active) |
| CC(=O)[C@@H]1CCC=C2CC[C@]3(C)[C@@H](CC[C@@H]4[C@@]5(C)CCCNC(C)(C)[C@@H]5CC[C@]43C)[C@H]21 | -32.5% (active) |
| CCCCCCCCCCCCCCCCCCOc1ccccc1CC(=O)OCC[N+]1(C)CCCC1 | 32.7% |
| CN(C)c1ccc(/C=C/C(=O)c2ccc(-n3cc(CN4CCN(c5cc6c(cc5F)c(=O)c(C(=O)O)cn6C5CC5)CC4)nn3)cc2)cc1 | 50.3% |
| COc1cnc2c(c1)C(=O)c1c-2n(CCCNCCO)c(=O)c2ccncc12 | 20.8% |
| COc1ccccc1NC(=O)Cn1cc(CN2CCN(c3ccnc4cc(Cl)ccc34)CC2)nn1 | 61.8% |
| N#CC1C=CN(CC(N)=O)c2ccc3cccnc3c21 (stereo not given) | 98.3% |
| O=C1C(Cl)=C(Oc2ccccc2)C(=O)c2ccccc21 | 72.6% |
| Nc1nc(=S)c2ncn(C3OC(COP(=O)(O)O)C(O)C3O)c2[nH]1 (stereo not given) | 33.4% |
| CCCCCCCCCCCCCCCCCCOc1ccccc1CC(=O)NCC[N+]1(C)CCCC1 | 22.6% |
| COc1cc2c(c(OC)c1OC)C(=O)CC(c1cccc(NC(=O)c3ccc(Br)cc3)c1)O2 (stereo not given) | 25.7% |
| CCc1ccc(Oc2cn[nH]c2-c2ccc(OCCc3ccc(F)cc3)cc2O)cc1 | 83.2% |
| COc1ccc(/C=N/NC(=O)CCN2c3ccccc3Sc3ccccc32)cc1 | 62.7% |
| C=CCc1c(O)c(C(=O)/C=C/c2ccc(Cl)cc2)c(OC)c2ccoc12 | 48.6% |
| Cc1ccc(-c2nc(/C=C3/C(=O)Nc4ccccc43)c3ccccn23)cc1 | 105% |
| CCOc1ccc(NC(=O)CSc2oc(-c3ccccc3)nc2S(=O)(=O)c2ccc(F)cc2)cc1 | 31.1% |

Source: PubChem BioAssay (NCI)
